Reference: PubChem BioAssay (NCI)
This is part of a sample that, as a whole, favours compounds with a hit. Of some 83,000 tested, about 20% had one in any assay.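 For each line, cells grew in 96-well plates with the test compound present at a single concentration for 48 hours.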 Values without a mark were called inactive. The source made the active and inactive calls.

The molecules below were run on OVCAR-8 ovarian (assay: NCI-60 one-dose screen, 48 h (100 = growth as untreated, 0 = no growth, -100 = all killed)). Settings: 10 µM unless noted.
Description: Growth inhibition of the OVCAR-8 human tumor cell line is measured as a screen for anti-cancer activity. Cells are grown in 96 well plates and exposed to the test compound for 48 hours. Compounds are tested at a single concentration, which is 10^-5 M for most compounds. The reported endpoint is percent growth (GI% or GIPRCNT), where numbers from 0 - 100% represent growth inhibition, and numbers from -100% - 0 represent cell death. For example, a value of 40 represents 60% growth inhibition. A value of 0 means no net growth occurred over the course of the experiment. A value of -40 indicates 40% of cells at the beginning of the experiment died by the end of the experiment. A value of -100 means all cells are dead at the end of the experiment.
NCI-60 Human Tumor Cell Lines Screen was performed using the standard one-dose NCI protocol, which is described in more detail at https://dtp.cancer.gov/discovery_development/nci-60/default.htm.
Compounds with GIPRCNT values below 10 were considered active. Activity score was based on GIPRCNT using the following formula: […]
Score is 0 for GIPRCNT values of 100 or above, 50 for GIPRCNT values of 0, and 100 for GIPRCNT values of -100.

Row | SMILES | growth
1 | C(=C\c1c[nH]c2ccccc12)/c1ccc2ccccc2n1 | 78.7%
2 | COc1ccc(-n2c(/C=C/c3ccc(O)c(OC)c3)cc(/C=C/c3ccc(O)c(OC)c3)nc2=O)cc1 | 66%
3 | CC(C)/C=C/CC[C@](C)(O)[C@H]1CC[C@]2(C)[C@@H]1CC[C@@H]1[C@@]3(C)C/C(=C/c4cccc(C(F)(F)F)c4)C(=O)C(C)(C)[C@@H]3CC[C@]12C | 87.6%
4 | O=C1NC(c2ccc(Cl)c(Cl)c2)=C/C1=C\c1ccccc1 | 74.4%
5 | Nc1c(C(=O)Nc2c(Cl)cccc2Cl)sc2nc3c(cc12)C(=O)CCC3 | 62.7%
6 | O=C1C(=O)N(CCCCn2cc(-c3ccccc3)nn2)c2ccccc21 | 103%
7 | CN1CCN(CCOc2ccc(-c3cnc4c(-c5cccc(F)c5)cnn4c3)cc2)CC1 | 69.8%
8 | COc1cnc2c(c1)C(=O)c1c-2n(CCCN2CCN(CCO)CC2)c(=O)c2cc([N+](=O)[O-])ccc12 | 52.5%
9 | O=C(NC1=CC(=O)c2ccccc2C1=O)c1ccccc1 | 22.4%
10 | COc1cccc(-c2nn(-c3ccccc3)cc2-c2ccnc(NCCCNS(=O)(=O)c3cccc(F)c3)c2)c1 | 12.1%
11 | COc1cnc2c(c1)C(=O)c1c-2n(CCCNC(C)C)c(=O)c2cc([N+](=O)[O-])ccc12 | -47.6% (active)
12 | C=C(C)[C@@H]1CC[C@]2(C(=O)OC)CC[C@]3(C)[C@H](CC[C@@H]4[C@@](C)(CC/C(N)=N/O)[C@H](C(=C)C)CC[C@]43C)[C@@H]12 | 102%
13 | C=COCCCCCCCCCCCCCCCCCC | 96.5%
14 | COC(=O)[C@]12CC[C@@H](C)[C@H](C)[C@@H]1C1=CC[C@@H]3[C@@]4(C)CC(=O)[C@H](OC(=O)c5ccco5)[C@@]5(C)COC(=C45)C[C@@]3(C)[C@]1(C)CC2 | 28.5%
15 | Nc1nc2c(c(=O)[nH]1)C(c1ccc3c(c1)OCO3)C=C(C(=O)O)N2 (stereo not given) | 106%
16 | Cn1c2c(c3ccc(Cl)cc31)-n1cccc1C2=O | 83.5%
17 | Cn1c2c(Cl)c(Cl)ccc2c2c(C#N)c[nH]c(=O)c21 | 91.2%
18 | O=S(=O)(NCCNc1cc(-c2cn(-c3ccccc3)nc2-c2cccc(O)c2)ccn1)c1ccc(C(F)(F)F)cc1 | 48.3%
19 | Cc1nn(-c2ccc(Cl)cc2)c(=O)n1CCn1cnc2ccccc21 | 112%
20 | COC(=O)[C@]12CC[C@@H](C(=O)/C=C/c3cccnc3)[C@@H]1[C@H]1CC[C@@H]3[C@@]4(C)C/C(=C/c5cccnc5)C(=O)C(C)(C)[C@@H]4CC[C@@]3(C)[C@]1(C)CC2 | -34.3% (active)

Row | SMILES | growth
21 | CN(CSc1ccc(Cl)cc1)c1ccc(CSc2ccc(Cl)cc2)cc1 | 93.3%
22 | CCCCCCCCNc1cccc2c1C(=O)c1ccccc1C2=O | 111%
23 | CC(CNc1nc(Nc2ccc(Cl)c(Cl)c2)nc(C(Cl)(Cl)Cl)n1)N(C)C (stereo not given) | -50.8% (active)
24 | O=C(Nc1ccc(/C=C2\SC(=O)N(Cc3ccc(OC(F)(F)F)cc3)C2=O)cc1)c1ccc(Cl)c([N+](=O)[O-])c1 | 87.5%
25 | c1csc(-c2nc(-c3cc4ccccc4c(N4CCOCC4)n3)cs2)c1 | 102%
26 | CC(=O)c1c(C)[nH]c(-c2nc3ccc(N4CCN(C)CC4)cc3[nH]2)c1-c1ccc(OCC2CCOCC2)cc1 | 38%
27 | Oc1cccc2oc(=S)[nH]c12 | 112%
28 | Cn1c(=O)c2c(ncn2CC(=O)Nc2ccc(S(N)(=O)=O)cc2)n(C)c1=O | 105%
29 | COc1ccc(C2c3ccccc3NC(=O)N2C2CCN(C)CC2)c(OC)c1 (stereo not given) | 104%
30 | CC(C)(C)c1nc(-c2ccc(O)c(O)c2)cs1 | 60.9%
31 | Cc1ccsc1-c1ccc2c(c1)COC2(CCCN(C)C)c1ccc(F)cc1 (stereo not given) | 71.9%
32 | N#C/C(=C\c1ccc(-c2ccc(Br)cc2)o1)c1nc(-c2ccco2)cs1 | 99.8%
33 | O=C1c2ccccc2NC(c2cn(-c3ccccc3)nc2-c2cccnc2)N1Cc1ccccc1 (stereo not given) | 98.3%
34 | COc1ccc(C2(Cl)c3ccccc3N(c3ccccc3)c3ccccc32)cc1 | 6.73% (active)
35 | C=C(C)[C@@H]1CC[C@]2(C(=O)N3CCN(CC)CC3)CC[C@]3(C)[C@H](CC[C@@H]4[C@@](C)(CCC(=O)N5CCN(CC)CC5)[C@H](C(=C)C)CC[C@]43C)[C@@H]12 | 78.3%
36 | O=c1[nH]c(=S)[nH]c2nc[nH]c12 | 95.2%
37 | C/C(Cc1ccc(Cl)cc1)=C(/c1ccc(Cl)cc1)c1ccc(OCCN2CCCC2)cc1 | 83.8%
38 | COc1cc2c(cc1-c1c(C)noc1C)ncc1nc(C3CCCCC3)n([C@@H](C)COC(F)F)c12 | 39.1%
39 | COC(=O)C(Cc1ccccc1)n1cc(COc2nc(Cl)nc(Nc3ccc(Cl)cc3)n2)nn1 (stereo not given) | 96.1%
40 | N#C/C(=C\c1ccc(-c2ccc(Br)cc2)o1)c1nc(-c2cccs2)cs1 | 106%
